Results filed as inconclusive are left out. Active and inactive are the calls of the source. Rule for the calls, unless noted: active = hit-call score of the fitted dose curve at least 0.9, where 1 is the maximum; inconclusive = response in the unintended direction; inactive = score below 0.9.
Legend:
[1] = CPHEA_Stoker_NIS_Cytotoxicity: Cytotoxicity Assessment for CPHEA's Radioactive Iodide Uptake (RAIU) Assay for Sodium/Iodide Symporter (NIS) Inhibition, Stoker and Laws Labs (AID 2283897)
Method in brief: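 hNIS-HEK293T-EPA cells, human NIS expressed in HEK293T, treated 2 h with chemicals (0.001–100 uM, 0.5% final DMSO). ATP content read by CellTiter-Glo luminescence; loss of signal analysed relative to DMSO.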

[2] = tested on: Sodium/Iodide Symporter (NIS), SLC5A5 (gene 6528); test: CPHEA_Stoker_NIS_Inhibition_RAIU: CPHEA's Radioactive Iodide Uptake (RAIU) Assay for Sodium/Iodide Symporter (NIS) Inhibition, Stoker and Laws Labs (AID 2283841)
Method in brief: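 hNIS-HEK293T-EPA cells incubated 2 h at room temperature with compound (0.001–100 uM, 0.5% DMSO) and 329 pM final 125I in HBSS/10 mM HEPES, pH 7.4. Intracellular 125I counted; normalised to DMSO maximal uptake, triplicate, three biological replicates.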

[3] = CEETOX_H295R_11DCORT_noMTC: CeeTox H295R High-throughput Steroidogenesis Assay for 11-Deoxycortisol (11DCORT), maximum tolerated concentration (MTC) filtered results only (AID 2283911; active = hit-call score of the fitted dose curve at least 0.9, where 1 is the maximum; inactive = score below 0.9); details: actives raise or lower the signal
Method in brief: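 HPLC-MS/MS read-out of 11-deoxycortisol after MTBE extraction of H295R medium. Cells: forskolin 10 uM pre-stimulation 48 h, chemical 48 h, 0.1% DMSO final. Bidirectional fit vs DMSO baseline; no MTC filtering.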

[4] = CEETOX_H295R_OHPREG_noMTC: CeeTox H295R High-throughput Steroidogenesis Assay for OH-Pregnenolone (OHPREG), maximum tolerated concentration (MTC) filtered results only (AID 2283912; active = hit-call score of the fitted dose curve at least 0.9, where 1 is the maximum; inactive = score below 0.9); details: actives raise or lower the signal
Method in brief: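 Steroidogenesis in H295R cells (OECD 456, modified): after 48 h forskolin priming and 48 h chemical treatment, secreted 17alpha-hydroxypregnenolone is measured by HPLC-MS/MS. Activity is fitted in both directions against DMSO; concentrations are not filtered by MTT-based MTC.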

[5] = CEETOX_H295R_OHPROG_noMTC: CeeTox H295R High-throughput Steroidogenesis Assay for OH-Progesterone (OHPROG), maximum tolerated concentration (MTC) filtered results only (AID 2283914; active = hit-call score of the fitted dose curve at least 0.9, where 1 is the maximum; inactive = score below 0.9); details: actives raise or lower the signal
Method in brief: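 Forskolin 10 uM, 48 h prestim → test cmpd in DMSO (0.1% final), 48 h → medium MTBE extraction → LC-MS/MS quant of 17alpha-OH-progesterone. Bidirectional fit vs DMSO; no MTT-based MTC filtering.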

[6] = CEETOX_H295R_CORTISOL_noMTC: CeeTox H295R High-throughput Steroidogenesis Assay for Cortisol, maximum tolerated concentration (MTC) filtered results only (AID 2283916; active = hit-call score of the fitted dose curve at least 0.9, where 1 is the maximum; inactive = score below 0.9); details: actives raise or lower the signal
Method in brief: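 Cortisol secretion measured by LC-MS/MS after 48 h chemical treatment (final 0.1% DMSO) of forskolin-primed (10 uM, 48 h) H295R cells; gain or loss fitted relative to DMSO, without maximum-tolerated-concentration filtering.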

[7] = CEETOX_H295R_CORTIC_noMTC: CeeTox H295R High-throughput Steroidogenesis Assay for Corticosterone (CORTIC), maximum tolerated concentration (MTC) filtered results only (AID 2283917; active = hit-call score of the fitted dose curve at least 0.9, where 1 is the maximum; inactive = score below 0.9); details: actives raise or lower the signal
Method in brief: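 Following OECD 456 with minor changes, H295R cultures received 10 uM forskolin for 48 h, then test chemical at 0.1% DMSO for 48 h. Media steroids were extracted and measured by LC-MS/MS.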

[8] = CEETOX_H295R_DOC_noMTC: CeeTox H295R High-throughput Steroidogenesis Assay for DOC, maximum tolerated concentration (MTC) filtered results only (AID 2283918; active = hit-call score of the fitted dose curve at least 0.9, where 1 is the maximum; inactive = score below 0.9); details: actives raise or lower the signal
Method in brief: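 11-Deoxycorticosterone secreted by human adrenal H295R cells quantified by HPLC-MS/MS after 48 h chemical exposure (0.1% DMSO), following 48 h 10 uM forskolin prestimulation. Concentrations not filtered by MTT-derived MTC; bidirectional fitting.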

[9] = CEETOX_H295R_ESTRADIOL_noMTC: CeeTox H295R High-throughput Steroidogenesis Assay for Estradiol, maximum tolerated concentration (MTC) filtered results only (AID 2283919; active = hit-call score of the fitted dose curve at least 0.9, where 1 is the maximum; inactive = score below 0.9); details: actives raise or lower the signal
Method in brief: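 H295R human adrenal cells pre-stimulated 48 h with 10 uM forskolin, then exposed 48 h to chemical (0.1% DMSO final). Estradiol in medium measured by HPLC-MS/MS after MTBE extraction and dansyl derivatization; bidirectional fit versus DMSO, concentrations not MTT-filtered.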

[10] = CEETOX_H295R_PROG_noMTC: CeeTox H295R High-throughput Steroidogenesis Assay for Progesterone (PROG), maximum tolerated concentration (MTC) filtered results only (AID 2283920; active = hit-call score of the fitted dose curve at least 0.9, where 1 is the maximum; inactive = score below 0.9); details: actives raise or lower the signal
Method in brief: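 H295R cells; forskolin 10 uM x 48 h prestim; test cpd 48 h, 0.1% DMSO final; media progesterone via LC-MS/MS; bidirectional fit vs DMSO; no MTT-based MTC filter applied.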

CN[C@H]1CC[C@@H](c2ccc(Cl)c(Cl)c2)c2ccc(S(N)(=O)=O)cc21
outcome [1]: inactive

NC(=O)Cn1c(=O)cc(CCN2CCN(c3nccc4sccc34)CC2)c2ccc(F)cc21
outcome [2]: inactive | outcome [1]: inactive

Cc1oc(-c2ccccc2)nc1CCOc1cccc2c1ccn2CCC(=O)O
outcome [1]: inactive | AC50 [3]: 9.6 µM (active) | outcome [4]: inactive | outcome [5]: inactive | outcome [6]: inactive | outcome [7]: inactive | AC50 [8]: 6.44 µM (active) | outcome [9]: inactive | AC50 [10]: 12.9 µM (active)

COc1ccc(S(=O)(=O)N2C(=O)[C@@](c3ccccc3OC)(N3C[C@H](O)C[C@H]3C(=O)N(C)C)c3cc(Cl)ccc32)c(OC)c1
outcome [2]: inactive | outcome [1]: inactive

CC(C)(C)c1cc(O)c(C(C)(C)C)cc1O
outcome [2]: inactive | outcome [1]: inactive

C=CCOC(=O)c1ccccc1C(=O)OCC=C
outcome [4]: inactive | outcome [5]: inactive | outcome [10]: inactive

CCCCC(CC)COC(=O)CC(C(=O)OCC(CC)CCCC)S(=O)(=O)O (stereo unspecified)
outcome [2]: inactive | outcome [1]: inactive

O=C(OCCCCCOC(=O)c1ccccc1)c1ccccc1
outcome [1]: inactive | outcome [3]: inactive | outcome [4]: inactive | outcome [5]: inactive | outcome [6]: inactive | outcome [7]: inactive | outcome [8]: inactive

O=C(N[C@@H](Cc1ccccc1)[C@@H](O)C(=O)N1C[C@@H](O)[C@@H](O)C1)c1cc2cc(Cl)ccc2[nH]1
outcome [1]: inactive

Cc1ccc(C)c(C)c1
outcome [1]: inactive

Nc1ccccc1N
outcome [2]: inactive | outcome [1]: inactive

O=c1c(O)c(-c2ccc(O)c(O)c2)oc2cc(O)cc(O)c12
outcome [2]: inactive | outcome [1]: inactive

FC(F)(F)C(F)(F)C(F)(F)C(F)(F)C(F)(F)C(F)(F)CCI
outcome [2]: inactive | outcome [1]: inactive

Oc1ccc2ccccc2c1N=Nc1ccccc1
outcome [2]: inactive | outcome [1]: inactive

CCc1c(C(=O)NN2CCCCC2)nn(-c2ccc(Cl)cc2Cl)c1-c1ccc(Br)cc1
outcome [1]: inactive

Oc1ccc2c(c1)OC[C@@H](N1CCC(O)(c3ccc(F)cc3)CC1)[C@H]2O
outcome [2]: inactive | outcome [1]: inactive
